The text below walks through data of PubChem BioAssay.

Molecules are shown by their SMILES. Results filed as inconclusive are left out. The source made the active and inactive calls.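 Rule for the calls, unless noted: active = inhibition above 54%, about 3 SD of non-fluorescent compounds; inactive = the rest.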

Assay [1] is described as follows: rapamycin-like changes in RPL19A-GFP expression – cell-based, S. cerevisiae, multiplex flow cytometry, primary screen (AID 1862; in the data active = percent of DMSO control GFP below about 86%;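 note: lower values mimic rapamycin by blocking the RPL19A rise seen in DMSO cells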). To be noted: S. cerevisiae RPL19A-GFP strain, flow cytometry fluorescence, 3 h; at 10 µM; stronger effect = lower value.
Assay [2] can be described thus: TOR pathway GLN3 branch reporter MEP2-GFP changes – S. cerevisiae, multiplex flow cytometry, primary screen (AID 1867;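 active = GFP response, as percent of the DMSO control, above the screen-wide mean plus 3 SD, about 139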;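 note: median GFP channel fluorescence of barcode-gated MEP2-GFP cells measured by flow cytometry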). The note with it: S. cerevisiae MEP2-GFP strain, 3 h, at 10 µM, stronger effect = higher value, 100% means same as DMSO wells.
The nature of assay [3]: TOR pathway RTG branch CIT2 reporter changes – S. cerevisiae, GFP fusion, multiplex flow cytometry, primary screen (AID 1870;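 active = percent response above a set limit, the screen-wide mean plus 3 SD, cut at about 130% in these data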;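 note: barcoded CIT2-GFP strain pooled with four other GFP strains with rapamycin as positive control; median GFP fluorescence per well over plate mean of DMSO wells so 100% = DMSO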). To be noted: S. cerevisiae CIT2-GFP expression, 3 h, at 10 µM, stronger effect = higher value.
Assay [4] is described as follows: TOR pathway LAP4-GFP level changes – S. cerevisiae, multiplex flow cytometry, primary screen (AID 1873;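 active = GFP signal, as percent of the solvent control, above the screen mean plus 3 SD, about 149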). To be noted: S. cerevisiae LAP4-GFP expression, 3 h, at 10 µM, stronger effect = higher value.
The nature of assay [5]: yeast AGP1-GFP level changes, GLN3 branch – cell-based, multiplex flow cytometry, S. cerevisiae, primary screen (AID 1887;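 active = GFP signal above the screen-wide mean plus 3 SD, that is over about 124.5% of the solvent control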;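 note: AGP1-GFP fusion strain of S. cerevisiae within a five-strain barcoded multiplex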). To be noted: 3 h, at 10 µM, stronger effect = higher value.
The nature of assay [6]: reduced mouse 2C T cell binding to pMHC/ICAM-1 vesicles – MLPCN validation set, flow cytometry, LFA-1/ICAM-1 modulator project, pilot screen (AID 2523;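 active = response below a set limit, under 55% cells CD8-positive and vesicle-bound, and CD8 cells' 90th-percentile brightness under 279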;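 for vesicle binding response: mean PE anti-B7-1 fluorescence of CD8+ cells relative to row control; 100% = QL9-loaded vesicles with DMSO vehicle in the same plate row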). To be noted: 2C mouse CD8+ T cells, at 7 µM, stronger effect = lower value; double positive events: measured here: CD8+/vesicle+ event percentage.
Assay [7] deals with Integrin beta-1 (Homo sapiens) + Integrin alpha-4 (Homo sapiens) (UniProt P13612+P05556). Kind of assay: alpha4beta1 integrin LIBS antibody binding reduction – U937 cells, HUTS-21 mAb, flow cytometry, validation set, VLA-4 allosteric modulator project, pilot screen (AID 2674;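 active = inhibition above 50%, about 3 SD of the validation set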;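 note: antibody binding induced by the VLA-4 ligand LDV present at three times its Kd; 0% = LDV ligand with antibody and no compound and 100% = antibody without LDV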). To be noted: HUTS-21 LIBS mAb binding, at 6.7 µM, stronger effect = higher value, binding induced by LDV ligand.

Assay [8] is described as follows: calorie-restriction mimetic ROS inhibitors, yeast – validation compound set, pilot screen (AID 2706;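 active = superoxide response below 65% of plate, a cut near 3 SD across the whole screen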;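 note: yeast exposed to compound for one week at 30 degrees C before staining; 100% = mean of all compound wells on the same plate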). To be noted: S. cerevisiae aging, superoxide DHE fluorescence; at 10 µM; stronger effect = lower value.
For assay [9], the target named is Beta-adrenergic receptor kinase 1 (Homo sapiens) (UniProt P25098). As to the kind of experiment: GRK2 binders displacing RNA aptamer, biochemical, validation, human GRK2, bead flow cytometry (AID 488806;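 active = aptamer binding inhibition above 30%, about 3 SD of noise from non-fluorescent compounds; inactive = inhibition at or below 30%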). The note with it: bead-bound GRK2, FAM-aptamer displacement, at 10 µM, stronger effect = higher value.
Assay [10] concerns the target Beta-2 adrenergic receptor (Homo sapiens) (UniProt P07550). As to the kind of experiment: agonist-induced loss of surface beta2AR – cell-based, FAP fluorogen, flow cytometry, validation set, pilot screen (AID 504459;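 active = percent response above 42, roughly 3 SD of non-fluorescent test compounds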;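 note: agonist-driven loss of surface beta2AR via internalization measured by FAP dye flow cytometry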). To be noted: Am2.2-beta2AR cells, at 10 µM, stronger effect = higher value.
In assay [11] the target is AP-2 complex subunit beta (Homo sapiens) (UniProt P63010). As to the kind of experiment: beta-arrestin/AP2 interaction blockers – biochemical, validation set, GST-AP2 beads, flow cytometry, pilot screen (AID 504541).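 Note: AP2 carries R879A mutation and is captured from E. coli lysate; bead-bound FITC arrestin peptide fluorescence measuring arrestin peptide binding to AP2; 0% = DMSO wells and 100% = excess unlabeled arrestin peptide control.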 To be noted: FITC arrestin peptide, at 10 µM, stronger effect = higher value, AP2 beta2 appendage fragment, R879A mutant.
Assay [12] is described as follows: cytosolic pH regulators acting via V-ATPase – S. cerevisiae, pHLuorin, HTS validation (AID 504600; in the data active = response above about 15%;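 note: plate controls were DMSO for no effect and reference compound for full effect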). To be noted: V-ATPase proton transport, at 10 µM, stronger effect = higher value.
Assay [13] relates to anti-desmoglein-3 scFv antibody binding to human DSG3. As to the kind of experiment: blockers of pathogenic pemphigus antibody–desmoglein-3 binding – biochemical, validation compound set, bead-based, flow cytometry, pilot screen (AID 588368;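 active = binding below the plate cutoff, the plate median minus 3 SD, with a reading above zero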;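 note: signal is the median channel fluorescence of bead-bound GFP antibody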). The note with it: Protein G beads, DSG3-Fc, scFv-GFP binding, at 10 µM, stronger effect = lower value.
Assay [14] is described as follows: Nile Red efflux blockade in pump-expressing yeast – validation compound set, multiplex, phenotypic, pilot screen (AID 588506;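 active = efflux inhibition above 0.42, the validation set average plus 4 SD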;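 note: Nile Red retained in cells so higher fluorescence means more efflux inhibition; 0 = negative control wells and 1 = enniatin B 25 µM full block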). The note with it: S. cerevisiae pump-expressing triplex, Nile Red efflux flow cytometry; at 10 µM; stronger effect = higher value; the pumps come from Candida albicans.
In assay [15] the target is ATP-binding cassette sub-family B member 6 (Homo sapiens) (UniProt Q9NP58). Kind of assay: blockers of ABCB6-driven porphyrin uptake – K562-ABCB6 cells, flow cytometry, validation set, pilot screen (AID 588550;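 active = inhibition above the screen-wide mean plus 3 SD, about 51%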;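 note: 0% = DMSO wells and 100% = benzethonium chloride 70 µM positive control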). To be noted: K562-ABCB6 porphyrin accumulation, 1 h, at 10 µM, stronger effect = higher value.
Assay [16] is described as follows: AML differentiation inducers, ER-HoxA9 marrow cells – cell-based, GFP/MAC1 double positive, flow cytometry, validation set, primary screen (AID 588685;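 active = differentiation response of at least 50%, scaled between solvent and reference control, from cells with both markers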;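 note: compound exposure lasts four days before antibody staining and flow analysis; 0% = DMSO wells and 100% = 5 µM fulvestrant positive control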). The note with it: stronger effect = higher value, normalized: vehicle 0, fulvestrant 100.

Chain of Beta-2 adrenergic receptor (Homo sapiens) (P07550 whole entry, looked up): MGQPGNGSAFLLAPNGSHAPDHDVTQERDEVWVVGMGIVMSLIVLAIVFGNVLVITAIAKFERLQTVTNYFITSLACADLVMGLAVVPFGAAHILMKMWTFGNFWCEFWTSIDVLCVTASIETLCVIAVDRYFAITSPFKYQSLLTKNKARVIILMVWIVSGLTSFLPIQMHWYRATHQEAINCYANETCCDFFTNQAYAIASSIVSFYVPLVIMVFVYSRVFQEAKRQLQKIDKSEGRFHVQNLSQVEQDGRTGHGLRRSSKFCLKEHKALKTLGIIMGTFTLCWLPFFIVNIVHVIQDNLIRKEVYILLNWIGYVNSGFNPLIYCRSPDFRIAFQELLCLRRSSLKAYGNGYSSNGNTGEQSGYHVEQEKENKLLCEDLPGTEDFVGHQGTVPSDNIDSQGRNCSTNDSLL
Chain of AP-2 complex subunit beta (Homo sapiens) (P63010 whole entry, looked up, the tested form may be a part, one chain of several): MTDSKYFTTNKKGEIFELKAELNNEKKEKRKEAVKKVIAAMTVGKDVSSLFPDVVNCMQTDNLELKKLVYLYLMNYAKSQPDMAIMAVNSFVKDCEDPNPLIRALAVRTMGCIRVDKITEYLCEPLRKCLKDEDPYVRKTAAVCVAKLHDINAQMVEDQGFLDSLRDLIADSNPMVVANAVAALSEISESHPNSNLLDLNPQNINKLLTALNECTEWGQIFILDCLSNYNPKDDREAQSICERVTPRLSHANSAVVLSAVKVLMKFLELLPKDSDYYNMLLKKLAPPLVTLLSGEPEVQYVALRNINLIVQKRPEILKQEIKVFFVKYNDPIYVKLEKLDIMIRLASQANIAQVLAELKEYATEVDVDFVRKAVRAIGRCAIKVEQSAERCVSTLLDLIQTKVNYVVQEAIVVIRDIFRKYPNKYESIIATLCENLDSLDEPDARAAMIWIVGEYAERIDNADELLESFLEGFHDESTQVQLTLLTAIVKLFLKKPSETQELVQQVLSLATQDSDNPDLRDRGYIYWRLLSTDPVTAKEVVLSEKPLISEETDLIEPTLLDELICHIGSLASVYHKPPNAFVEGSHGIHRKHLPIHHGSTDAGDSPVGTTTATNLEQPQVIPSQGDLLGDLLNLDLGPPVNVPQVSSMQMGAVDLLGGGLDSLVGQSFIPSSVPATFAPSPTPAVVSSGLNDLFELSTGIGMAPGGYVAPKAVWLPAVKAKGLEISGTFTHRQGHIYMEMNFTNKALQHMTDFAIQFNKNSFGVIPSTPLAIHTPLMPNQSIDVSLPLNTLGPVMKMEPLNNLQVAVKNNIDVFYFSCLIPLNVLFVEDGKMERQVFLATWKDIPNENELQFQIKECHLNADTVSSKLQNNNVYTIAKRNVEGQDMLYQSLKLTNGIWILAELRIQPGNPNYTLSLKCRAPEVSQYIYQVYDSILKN
Chain of Beta-adrenergic receptor kinase 1 (Homo sapiens) (P25098 whole entry, looked up): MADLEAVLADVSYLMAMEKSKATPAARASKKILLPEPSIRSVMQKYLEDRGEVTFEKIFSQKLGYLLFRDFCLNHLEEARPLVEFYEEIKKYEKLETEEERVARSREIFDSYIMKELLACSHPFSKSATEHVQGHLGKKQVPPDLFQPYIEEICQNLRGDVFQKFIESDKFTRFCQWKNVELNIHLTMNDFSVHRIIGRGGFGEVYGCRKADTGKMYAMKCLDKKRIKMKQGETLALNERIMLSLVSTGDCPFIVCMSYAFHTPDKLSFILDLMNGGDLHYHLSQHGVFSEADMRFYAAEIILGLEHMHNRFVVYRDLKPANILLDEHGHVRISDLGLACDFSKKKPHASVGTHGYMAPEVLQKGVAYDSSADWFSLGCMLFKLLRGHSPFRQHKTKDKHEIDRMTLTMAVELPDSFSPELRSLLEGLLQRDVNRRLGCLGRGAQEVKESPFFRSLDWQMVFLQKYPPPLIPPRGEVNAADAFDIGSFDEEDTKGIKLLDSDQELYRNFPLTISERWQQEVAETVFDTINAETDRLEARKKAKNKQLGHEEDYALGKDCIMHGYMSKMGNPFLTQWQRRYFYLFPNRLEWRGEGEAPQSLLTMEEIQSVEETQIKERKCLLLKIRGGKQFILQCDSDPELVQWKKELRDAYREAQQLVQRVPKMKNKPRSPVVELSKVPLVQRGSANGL
Chain of ATP-binding cassette sub-family B member 6 (Homo sapiens) (Q9NP58 whole entry, looked up): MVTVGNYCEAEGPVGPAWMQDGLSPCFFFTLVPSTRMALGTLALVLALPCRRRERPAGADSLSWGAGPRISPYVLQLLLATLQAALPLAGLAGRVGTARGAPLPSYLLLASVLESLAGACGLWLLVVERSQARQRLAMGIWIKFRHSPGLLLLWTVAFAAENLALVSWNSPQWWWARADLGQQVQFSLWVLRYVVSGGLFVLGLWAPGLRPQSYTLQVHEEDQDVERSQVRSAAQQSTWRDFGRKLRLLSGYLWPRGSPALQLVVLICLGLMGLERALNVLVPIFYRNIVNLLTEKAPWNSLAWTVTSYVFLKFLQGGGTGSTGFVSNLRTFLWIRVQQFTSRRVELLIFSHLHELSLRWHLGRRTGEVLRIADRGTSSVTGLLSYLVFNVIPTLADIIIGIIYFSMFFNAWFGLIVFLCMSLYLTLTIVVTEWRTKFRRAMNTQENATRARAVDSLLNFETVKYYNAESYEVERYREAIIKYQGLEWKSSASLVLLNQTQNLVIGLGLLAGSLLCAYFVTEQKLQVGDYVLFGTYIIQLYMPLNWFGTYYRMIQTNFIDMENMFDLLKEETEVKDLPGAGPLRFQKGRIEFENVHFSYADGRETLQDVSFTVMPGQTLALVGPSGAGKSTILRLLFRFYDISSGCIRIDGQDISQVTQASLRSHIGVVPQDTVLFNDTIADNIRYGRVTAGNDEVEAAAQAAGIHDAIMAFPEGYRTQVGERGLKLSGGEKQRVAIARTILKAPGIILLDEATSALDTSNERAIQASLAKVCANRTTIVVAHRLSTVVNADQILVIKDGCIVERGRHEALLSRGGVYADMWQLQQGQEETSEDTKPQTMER
Chain of Integrin beta-1 (Homo sapiens) + Integrin alpha-4 (Homo sapiens) (P05556 whole entry, looked up): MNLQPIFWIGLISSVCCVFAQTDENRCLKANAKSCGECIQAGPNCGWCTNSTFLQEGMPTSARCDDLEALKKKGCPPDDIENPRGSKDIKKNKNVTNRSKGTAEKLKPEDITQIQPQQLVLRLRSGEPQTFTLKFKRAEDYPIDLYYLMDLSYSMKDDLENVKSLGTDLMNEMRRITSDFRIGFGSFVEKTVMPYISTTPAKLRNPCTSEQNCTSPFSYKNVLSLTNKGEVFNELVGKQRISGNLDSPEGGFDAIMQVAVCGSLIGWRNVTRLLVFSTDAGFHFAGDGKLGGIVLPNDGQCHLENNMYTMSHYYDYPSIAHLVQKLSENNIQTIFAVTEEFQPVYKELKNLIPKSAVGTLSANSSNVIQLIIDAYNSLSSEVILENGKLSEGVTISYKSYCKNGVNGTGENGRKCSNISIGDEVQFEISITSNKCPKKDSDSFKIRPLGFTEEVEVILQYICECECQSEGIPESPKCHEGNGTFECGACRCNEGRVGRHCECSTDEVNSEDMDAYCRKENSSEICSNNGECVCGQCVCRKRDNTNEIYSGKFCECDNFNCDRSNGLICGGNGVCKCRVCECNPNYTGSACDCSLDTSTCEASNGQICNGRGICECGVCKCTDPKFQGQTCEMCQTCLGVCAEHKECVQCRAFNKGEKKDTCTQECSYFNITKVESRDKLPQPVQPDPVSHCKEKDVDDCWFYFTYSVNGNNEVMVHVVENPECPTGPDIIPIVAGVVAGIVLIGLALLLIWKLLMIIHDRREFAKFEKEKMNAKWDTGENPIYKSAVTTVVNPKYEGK
Chain of Integrin beta-1 (Homo sapiens) + Integrin alpha-4 (Homo sapiens) (P13612 whole entry, looked up): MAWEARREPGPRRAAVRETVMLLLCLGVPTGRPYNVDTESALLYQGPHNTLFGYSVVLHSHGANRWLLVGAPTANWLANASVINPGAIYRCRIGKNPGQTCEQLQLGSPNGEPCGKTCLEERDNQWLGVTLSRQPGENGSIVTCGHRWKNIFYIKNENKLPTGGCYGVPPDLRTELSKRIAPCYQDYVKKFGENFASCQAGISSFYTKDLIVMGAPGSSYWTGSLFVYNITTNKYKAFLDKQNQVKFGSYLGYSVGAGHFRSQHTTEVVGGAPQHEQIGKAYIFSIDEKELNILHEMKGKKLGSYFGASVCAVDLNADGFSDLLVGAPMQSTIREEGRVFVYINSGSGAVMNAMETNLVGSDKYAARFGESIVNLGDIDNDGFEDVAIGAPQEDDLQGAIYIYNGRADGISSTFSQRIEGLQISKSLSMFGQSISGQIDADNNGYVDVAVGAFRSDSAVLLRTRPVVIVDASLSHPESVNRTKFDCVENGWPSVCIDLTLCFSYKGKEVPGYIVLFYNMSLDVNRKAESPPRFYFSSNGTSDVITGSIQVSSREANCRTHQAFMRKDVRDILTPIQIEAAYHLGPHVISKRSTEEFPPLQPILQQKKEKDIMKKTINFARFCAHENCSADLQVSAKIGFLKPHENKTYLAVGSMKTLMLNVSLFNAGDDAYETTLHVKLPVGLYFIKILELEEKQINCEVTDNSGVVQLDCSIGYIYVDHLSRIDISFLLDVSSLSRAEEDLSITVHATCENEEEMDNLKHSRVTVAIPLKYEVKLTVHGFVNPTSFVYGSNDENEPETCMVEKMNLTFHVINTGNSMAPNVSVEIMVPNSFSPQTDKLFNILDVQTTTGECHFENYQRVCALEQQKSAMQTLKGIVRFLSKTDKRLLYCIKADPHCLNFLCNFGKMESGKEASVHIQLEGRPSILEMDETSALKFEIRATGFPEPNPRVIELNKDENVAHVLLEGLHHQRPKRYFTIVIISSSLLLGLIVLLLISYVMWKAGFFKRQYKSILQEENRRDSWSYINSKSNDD

On to `CC(=O)[C@@H]1[C@@H](C(=O)c2ccc(C)cc2)[C@]2(C(=O)Nc3ccccc32)[C@H]2C=Cc3cc(F)ccc3N12`, for which the percent of DMSO control GFP in assay [1] was 97.4% (inactive). For the same compound, the GFP response vs DMSO in [2] was 102% (inactive); in assay [4] it was 117% (inactive). The percent response of DMSO control in assay [3] was 90.1% (inactive). Moreover, the GFP response, % of DMSO in assay [5] is 100% (inactive). The same compound registered a double positive events in [6] of 61.3%. For the same compound, the vesicle binding response in [6] was 161% (inactive). Moreover, the inhibition in assay [7] was -119% (inactive); in [11], 4.08% (inactive); in [15] it was 2% (inactive). In addition, in [8], the superoxide response (% of plate) was 112% (inactive). Moreover, the aptamer binding inhibition in [9] is 4% (inactive). The response in [10] was 40.7% (inactive); in assay [12] it was -5.02% (inactive). Further, the binding (% of control) in assay [13] is 98.9% (inactive). Also, the efflux inhibition (fraction of control) in assay [14] is -0.03 (inactive). Besides, the differentiation response in assay [16] was 8.8% (inactive).

For `O=C(O)CCC(=O)c1ccc(-c2ccccc2)cc1`, the percent of DMSO control GFP in [1] is 102% (inactive). Besides, the GFP response vs DMSO in assay [2] was 102% (inactive); in assay [4], 125% (inactive). Further, the percent response of DMSO control in assay [3] is 102% (inactive). For the same compound, the GFP response, % of DMSO in assay [5] was 108% (inactive). The compound further returned a double positive events in [6] of 65.4%. Moreover, the vesicle binding response in assay [6] was 245% (inactive). Further, the inhibition in assay [7] was -9.13% (inactive); in assay [11], 10.7% (inactive); in [15] it was 0% (inactive). Moreover, in assay [8], the superoxide response (% of plate) was 99.8% (inactive). Further, the aptamer binding inhibition in assay [9] is -1% (inactive). For the same compound, the response in [10] is 11.2% (inactive); in assay [12] it was -4.64% (inactive). Besides, the binding (% of control) in [13] is 103% (inactive). Further, the efflux inhibition (fraction of control) in assay [14] was 0.36 (inactive). Moreover, the differentiation response in assay [16] was -11.9% (inactive).

As for `COc1ccc(C(=O)CC2OC(=O)c3c2ccc(OC)c3OC)cc1` (stereo not drawn), the percent of DMSO control GFP in assay [1] is 106% (inactive). For the same compound, the figures for the GFP response vs DMSO in assay [2] and in assay [4] were 100% (inactive) and 99.9% (inactive), respectively. Besides, in assay [3], the percent response of DMSO control was 106% (inactive). Also, in assay [5], the GFP response, % of DMSO was 104% (inactive). The compound also gave a double positive events in [6] of 63%. In assay [6], the vesicle binding response was 256% (inactive). In addition, the figures for the inhibition in assay [7], in assay [11] and in assay [15] were 4.73% (inactive), -3.63% (inactive) and 8% (inactive), respectively. The superoxide response (% of plate) in assay [8] was 107% (inactive). Further, the aptamer binding inhibition in assay [9] is 2% (inactive). The results for the response in assay [10] and in [12] were -6.79% (inactive) and -4.39% (inactive), respectively. In [13], the binding (% of control) is 95.8% (inactive). In addition, in assay [14], the efflux inhibition (fraction of control) is -0.01 (inactive). Moreover, the differentiation response in assay [16] is -2.69% (inactive).

In the case of `CC(C)(C)n1c(=O)[nH]c2c(c1=O)CCC2`, in assay [1], the percent of DMSO control GFP is 105% (inactive). The GFP response vs DMSO in assay [2] is 103% (inactive); in assay [4] it was 113% (inactive). The percent response of DMSO control in assay [3] is 98.3% (inactive). In assay [5], the GFP response, % of DMSO is 110% (inactive). In [6], the double positive events turned out to be 61.8%. Besides, the vesicle binding response in assay [6] was 205% (inactive). Also, the results for the inhibition in [7], in [11] and in assay [15] were 8.25% (inactive), 66.2% (active) and -3% (inactive), respectively. Moreover, the superoxide response (% of plate) in [8] is 98.5% (inactive). Further, the aptamer binding inhibition in assay [9] was 0% (inactive). In addition, the results for the response in assay [10] and in assay [12] were -17.6% (inactive) and 7.46% (inactive), respectively. The binding (% of control) in assay [13] is 100% (inactive). In addition, the efflux inhibition (fraction of control) in assay [14] was 0.08 (inactive). Further, the differentiation response in assay [16] was -12.9% (inactive).
